DUX4 txn inh = DUX4-mediated transcription inhibition; 293T-iDUX4 ZSCAN4-Gaussia luciferase reporter, 24 h; active compounds read low; activity change, negative = inhibition, % (no concentration beside the values); actives 0.8% (n = 37,000); AID 1224904;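 active = mean inhibition of at least 10% in the main channel, exceeding the control channel by a set limit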;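 note: 0% = median of neutral control wells and -100% = median of positive control wells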
An asterisk follows results filed as active; ! = repeats disagree. The full list was thinned out, with hits kept by preference.

Screening C[C@@H]1CN([C@@H](C)CO)C(=O)c2cc(NC(=O)c3ccccc3)ccc2O[C@@H](C)CCCCO[C@H]1CN(C)Cc1ccc(C(F)(F)F)cc1 returned DUX4 txn inh 2.
Screening CN1c2ccc(-c3ccc(F)cc3)cc2[C@@H]2[C@@H](CCN2C(=O)c2ccncc2)[C@@H]1CO returned DUX4 txn inh 7.
`O=C(Cc1ccccc1)N1CC[C@H]2[C@H](CO)Nc3ccc(C#Cc4cccc(F)c4)cc3[C@H]21` gave DUX4 txn inh -4.
`COc1ccccc1S(=O)(=O)N[C@H]1C=C[C@@H](CC(=O)NCc2cccc(F)c2)O[C@H]1CO` gave DUX4 txn inh 4.
OC[C@@H]1[C@H](c2ccc(C#Cc3ccccc3F)cc2)[C@@H]2CN(CC3CCOCC3)CCCCN12 was read as DUX4 txn inh -8.
Screening O=C(CN1CCOCC1)N1CCCCN2[C@@H](CO)[C@@H](c3ccc(C#Cc4ccccc4F)cc3)[C@@H]2C1 returned DUX4 txn inh -9.
COCC(=O)N(C)C[C@H]1Oc2cc(C#CCC3CCCC3)ccc2S(=O)(=O)N([C@H](C)CO)C[C@@H]1C was read as DUX4 txn inh 3.
`O=C(c1ccc(F)cc1)N1C[C@@H]2[C@H](c3ccccc31)[C@@H](CO)N2Cc1ccc2c(c1)OCO2` gave DUX4 txn inh 5.
`COc1ccc2c3c([nH]c2c1)[C@H](CO)N(Cc1ccc(F)cc1)CC31CN(C(C)=O)C1` gave DUX4 txn inh -3.
For CCCC#Cc1ccc2c(c1)O[C@@H](CN(C)C(=O)CC1CC1)[C@H](C)CN([C@H](C)CO)S2(=O)=O the results were DUX4 txn inh 6.
Screening C[C@@H]1CN([C@H](C)CO)C(=O)c2c(c3ccccc3n2C)-c2ccccc2CO[C@@H]1CN(C)C(=O)c1ccc(F)cc1 returned DUX4 txn inh -6.
Cc1ccccc1-c1ccc([C@@H]2[C@@H](CO)N3CCCCN(S(=O)(=O)c4ccc(F)cc4)C[C@H]23)cc1 was read as DUX4 txn inh -40*.
For CCCNC(=O)[C@@H]1[C@@H](CO)[C@@H]2Cn3c(cccc3=O)[C@H]1N2Cc1ccccc1 the results were DUX4 txn inh -2.
`COc1ccc2c3c([nH]c2c1)[C@H](CO)N(C(=O)c1ccncc1)CC31CN(C(=O)C2CCC2)C1` gave DUX4 txn inh 23.
`C[C@@H]1CN([C@H](C)CO)C(=O)c2c(c3ccccc3n2C)-c2ccccc2CO[C@H]1CN(C)Cc1ccc(C(=O)O)cc1` gave DUX4 txn inh 6.
Screening CC(=O)N1CC(=O)N2[C@@H](CO)[C@H](c3ccc(C#Cc4cccnc4)cc3)[C@@H]2C1 returned DUX4 txn inh 4.
`N#Cc1ccc(-c2ccc([C@H]3[C@H](CO)N4CCCCN(C(=O)Nc5ccc(F)cc5)C[C@@H]34)cc2)cc1` gave DUX4 txn inh 10.
`CC(C)NC(=O)N1CCCCN2[C@H](C1)[C@@H](c1ccc(C#Cc3ccccc3F)cc1)[C@@H]2CO` gave DUX4 txn inh -47*.
COc1ccc2c3c([nH]c2c1)[C@H](CO)N(Cc1cc(F)ccc1F)CC31CN(C(=O)C2CCC2)C1 was read as DUX4 txn inh -74*.
O=C(Nc1cccc(F)c1)N1CCCCN2[C@H](C1)[C@@H](c1ccc(C#Cc3cccnc3)cc1)[C@@H]2CO was read as DUX4 txn inh 0.
For CO[C@@H]1CN(C)C(=O)c2cc(NC(=O)c3cnccn3)ccc2OC[C@@H](C)N(CCc2ccccc2)C[C@H]1C the results were DUX4 txn inh -5.
Screening O=C(c1ccc(F)cc1)N1CC[C@@H]2[C@H](CO)Nc3ccc(C#Cc4ccccc4F)cc3[C@@H]21 returned DUX4 txn inh -30*.
COc1ccc(S(=O)(=O)N2CCCCN3[C@H](CO)[C@@H](c4ccc(C5=CCCC5)cc4)[C@@H]3C2)cc1 was read as DUX4 txn inh 1.
Screening COc1cccc(S(=O)(=O)N2[C@@H]3CNC[C@H]2C3c2ccc(-c3ccccc3F)cc2)c1 (stereo partly specified) returned DUX4 txn inh 3.
COc1ccc(C#Cc2ccc3c(c2)[C@H]2[C@H](CCN2Cc2ccncc2)[C@H](CO)N3)cc1 was read as DUX4 txn inh 1.
OC[C@H]1Nc2ccc(-c3cccc(F)c3)cc2[C@H]2[C@@H]1CCN2Cc1ccncc1 was read as DUX4 txn inh -20*.
COc1cccc(CN2CCCCN3[C@@H](CO)[C@@H](c4ccc(C#Cc5cccnc5)cc4)[C@@H]3C2)c1 was read as DUX4 txn inh -36*.
Cc1ccccc1-c1ccc([C@H]2[C@H](CO)N3CCCCN(S(C)(=O)=O)C[C@@H]23)cc1 was read as DUX4 txn inh 17.
`COc1cccc(CN2CC3(CCN(C)CC3)c3c([nH]c4cc(OC)ccc34)[C@@H]2CO)c1` gave DUX4 txn inh -3.
Screening CC(C)(O)C#Cc1ccc([C@@H]2[C@@H](CO)N3CCCCN(Cc4ccccc4F)C[C@@H]23)cc1 returned DUX4 txn inh 16.
For O=C(Nc1cccc(F)c1)N1C[C@@H]2N[C@H](C1)C2c1ccc(-c2cncnc2)cc1 (stereo partly specified) the results were DUX4 txn inh -7.
COCC(=O)N1CC(=O)N2[C@@H](CO)[C@@H](c3ccc(C#Cc4cccnc4)cc3)[C@@H]2C1 was read as DUX4 txn inh -2.
For CCCN1[C@@H]2Cn3c(ccc(-c4ccc(F)cc4)c3=O)[C@H]1[C@@H](C(=O)NCCc1cn(C)cn1)[C@@H]2CO the results were DUX4 txn inh 1.
OC[C@@H]1[C@H](c2ccc(C#Cc3ccccc3F)cc2)[C@@H]2CN(Cc3cncnc3)CCCCN12 was read as DUX4 txn inh -5.
`Cc1cccc(S(=O)(=O)N2CCCCN3[C@H](C2)[C@H](c2ccc(C#C[C@@H](C)O)cc2)[C@@H]3CO)c1` gave DUX4 txn inh 4.
Screening COc1cccc(S(=O)(=O)N[C@@H]2C=C[C@H](CC(=O)NCc3ccncc3)O[C@H]2CO)c1 returned DUX4 txn inh 0.
CCC(=O)N1[C@H](CO)[C@H]2c3ccccc3N(S(=O)(=O)c3ccccc3)C[C@H]21 was read as DUX4 txn inh -1.
COCCNC(=O)C[C@@H]1C[C@H]2c3cc(NC(=O)Nc4ccccc4F)ccc3O[C@H]2[C@H](CO)O1 was read as DUX4 txn inh -6.
COc1ccc(S(=O)(=O)N2CC3(CN(Cc4ccncc4)[C@@H](CO)c4[nH]c5cc(OC)ccc5c43)C2)cc1 was read as DUX4 txn inh 1.
Screening CC(C)CC#Cc1ccc([C@H]2[C@@H](CO)N3CCCCN(S(=O)(=O)c4ccc(F)cc4)C[C@@H]23)cc1 returned DUX4 txn inh -34*.
COc1cccc(CN2C[C@@H]3N[C@H](C2)C3c2ccc(-c3ccccc3F)cc2)c1 (stereo partly specified) was read as DUX4 txn inh -19*!.
Screening COc1ccc2c3c([nH]c2c1)[C@H](CO)N(Cc1ccccc1Cl)CC31CCN(C(C)=O)CC1 returned DUX4 txn inh -28*.
`CCCC(=O)Nc1ccc2c(c1)OC[C@H](C)N(CCc1ccccc1)C[C@@H](C)[C@@H](OC)CN(C)C2=O` gave DUX4 txn inh -6.
`C[C@H]1CC=CC[C@H](c2ccccc2)NC(=O)[C@H](Cc2ccccc2)N(C)C(=O)c2ccccc2O1` (mixture of isomers) gave DUX4 txn inh 2.
`CCCN1C[C@@H](C)[C@@H](OC)CN(C)C(=O)c2cc(NS(=O)(=O)c3ccccc3)ccc2OC[C@H]1C` gave DUX4 txn inh 7.

Bioassay records from PubChem BioAssay.
